# According to PubChem BioAssay (NCATS):
# Inconclusive results are not listed. A number with no mark means an inactive call. Activity calls are given as the source filed them. Calls follow the shape of the dose curve; as a rule, active = well fitted cell-killing curve with a large enough effect; inconclusive = small, poorly fitted or top-dose-only effect, or effect the other way; inactive = no such curve, though single readings can be large or run the other way.
# Assays:
# [1] = Viability qHTS for spleen associated tyrosine kinase inhibitor (SYKi) naive MV4-11 cells (AID 1963823); also: nearly all actives have a fitted effect of over 40% in size
# Method in brief: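 SYKi-naive MV4-11 AML cells, 500 per well, were exposed to library compounds for 72 hr at 37 C, 5% CO2. Viability was then read by CellTiter-Glo luminescence after 10 min at room temperature.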
# [2] = Viability qHTS for spleen associated tyrosine kinase inhibitor (SYKi) drug resistant MV4-11 cells (AID 1963824); also: nearly all actives have a fitted effect of over 35% in size
# Method in brief: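 SYK-inhibitor-resistant MV4-11 AML cells were seeded at 500 per well onto compound and cultured 72 hours (37 °C, 5% CO2). CellTiter-Glo was then added, and after 10 min at room temperature, luminescence gave viability.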
# Potency is read from the fitted curve at half-maximal effect.
smiles,measurement,setting,value
OCC(Cc1ccccc1)Nc1nc(Oc2ccc3c(c2)CCC3)nc2c1ncn2Cc1ccc(-c2ccccc2)cc1 (stereo not given),Potency,[1],18.4 µM (active)
C=CC(C)(O)CC[C@H]1C(=C)CCC2[C@](C)(C(=O)O)CCC[C@@]21C (stereo not given in full),Potency,[1],inactive
Cc1cc(C(=O)Nc2nc3cccc(Cl)c3n2C2CCCCN(C(=O)/C=C/CN(C)C)C2)ccn1 (stereo not given),Potency,[1],5.17 µM (active)
C/C=C1/[C@H](O[C@@H]2O[C@H](CO)[C@@H](O)[C@H](O)[C@H]2O)OC=C(C(=O)OC)[C@H]1CC(=O)OCCc1ccc(OC(=O)C[C@@H]2C(C(=O)OC)=CO[C@@H](O[C@@H]3O[C@H](CO)[C@@H](O)[C@H](O)[C@H]3O)/C2=C/C)cc1,viability (% of control),[1],67.3% [at 9.25 µM]
CC(=O)NC1=NN(C(C)=O)C(C)(c2ccccc2)S1 (stereo not given),Potency,[1],1.84 µM (active)
same,Potency,[2],2.59 µM (active)
CC(=O)OCCC(C)CCC1C(C)(O)CCC2C(C)(C)CCCC21C (stereo not given),Potency,[1],inactive
O=C(O)CC1CC(c2ccccc2)=NO1 (stereo not given),Potency,[1],inactive
COC1CC(OC2CCC3(C)C(=CCC4C3C(OC(C)=O)C(OC(=O)/C=C/c3ccccc3)C3(C)C(C(C)O)CCC43O)C2)OC(C)C1OC1CC(OC)C(OC2OC(C)C(OC3OC(CO)C(O)C(O)C3O)C(OC)C2O)C(C)O1 (stereo not given),viability (% of control),[1],69.8% [at 9.25 µM]
same,"viability, % of control",[2],71.5% [at 9.25 µM]
O=C(/C=C/c1ccc(O)c(O)c1)OCc1ccccc1O[C@@H]1O[C@H](CO)[C@@H](O)[C@H](O)[C@H]1O,Potency,[1],inactive
same,Potency,[2],inactive
C=C1C(=O)OC2C1CCC(=C)C1CC(OC(C)=O)C(=C)C12 (stereo not given),Potency,[1],3.26 µM (active)
same,Potency,[2],2.31 µM (active)
O=C(/C=C/c1ccc(O)cc1)O[C@@H]1C[C@@](O)(C(=O)O)C[C@@H](O)[C@@H]1O,Potency,[1],inactive
same,Potency,[2],inactive
CC(=O)c1ccc(O[C@@H]2OC[C@@H](O)[C@H](O)[C@H]2O[C@]2(CO)O[C@H](CO)[C@@H](O)[C@@H]2O)c(O)c1,Potency,[1],inactive
same,Potency,[2],inactive
O=C(O[C@H]1[C@@H]2C=CO[C@@H](O[C@@H]3O[C@H](CO)[C@@H](O)[C@H](O)[C@H]3O)[C@@H]2[C@@]2(CO)O[C@@H]12)c1ccc(O)c(O)c1,Potency,[1],inactive
same,Potency,[2],inactive
C=C1C(=O)O[C@@H]2C3=C(C)CCC[C@]3(C)CC[C@@]12O,Potency,[1],1.64 µM (active)
same,Potency,[2],0.731 µM (active)
O=C1NCCSc2c1sc1ccc(O)cc21,Potency,[1],2.59 µM (active)
same,Potency,[2],2.91 µM (active)
CCn1c(=O)c(-c2ccc(-c3cncc(C)n3)cc2Cl)cc2cnc(NCCC3CCN(C)CC3)nc21,Potency,[1],1.18 µM (active)
same,Potency,[2],2.09 µM (active)
CNC(=O)c1ccc2c(c1)CCO[C@H]2CCN1CCN(c2ccc(C(N)=O)cc2)CC1,Potency,[1],inactive
same,Potency,[2],inactive
Cc1cc(-c2cc(O)ccc2Cl)cc2nnc(Nc3ccc(OCCN4CCCC4)cc3)nc12,Potency,[1],1.84 µM (active)
same,Potency,[2],1.84 µM (active)
CC/C=C\[C@H](O)[C@H](O)C1=C(C)C(=O)[C@]2(O1)C(=O)N[C@@](OC)(C(=O)c1ccccc1)[C@@H]2O,Potency,[1],inactive
same,Potency,[2],inactive
Cc1ccc(-c2c(C(=O)CF)n(CCCO)c3ncnc(N)c23)cc1,Potency,[1],3.66 µM (active)
same,Potency,[2],10.3 µM (active)
C=C1C(=O)O[C@H]2[C@H]1[C@@H](OC(=O)/C(C)=C\C)C[C@]1(C)O[C@@H]1[C@H]1O[C@H]1C(=C)[C@H]2O,Potency,[1],8.05 µM (active)
same,Potency,[2],3.6 µM (active)
C=C[C@@]1(C)CC(=O)C2[C@](C)(O1)[C@@H](OC(C)=O)[C@@H](O)[C@H]1C(C)(C)CCC[C@]21C (stereo not given in full),viability (% of control),[1],97.8% [at 9.25 µM]
same,"viability, % of control",[2],89.7% [at 9.25 µM]
Cc1ccc(NC(=O)c2ccc(CN3CC[C@H](N(C)C)C3)c(C(F)(F)F)c2)cc1Nc1nccc(-c2cncnc2)n1,Potency,[1],6.32 µM (active)
same,Potency,[2],7.23 µM (active)
Cc1ccc(C)c(S(=O)(=O)n2cnc3ccccc32)c1,Potency,[1],inactive
same,Potency,[2],inactive
CC1(C(=O)O)CC[C@]2(C(=O)OC3OC(CO)C(O)C(O)C3O)CC[C@]3(C)C(=CCC4[C@@]5(C)CC[C@H](OC6OCC(O)C(O)C6OC6OC(CO)C(O)C(O)C6O)C(C)(C)C5CC[C@]43C)C2C1 (stereo not given in full),viability (% of control),[1],68.3% [at 9.25 µM]
same,"viability, % of control",[2],78.9% [at 9.25 µM]
N#Cc1cnc2c(Cl)cc(NCc3cn(CCN4CCCCCC4)nn3)cc2c1Nc1ccc(F)c(Cl)c1,Potency,[1],9.2 µM (active)
same,Potency,[2],13 µM (active)
CC1(C)CCC2(C(=O)O)C(O)CC3(C)C(=CCC4C5(C)CCC(OC6OC(CO)C(O)C(O)C6OC6OC(CO)C(O)C(O)C6OC6OCC(O)(CO)C6O)C(C)(C)C5CCC43C)C2C1 (stereo not given),viability (% of control),[1],68.6% [at 9.25 µM]
same,"viability, % of control",[2],84.8% [at 9.25 µM]
CC(C)=CCC[C@](C)(O[C@@H]1O[C@H](CO[C@@H]2O[C@@H](CO)[C@H](O)[C@H]2O)[C@@H](O)[C@H](O)[C@H]1O)[C@H]1CC[C@]2(C)[C@@H]1[C@H](O)C[C@@H]1[C@@]3(C)CC[C@H](O[C@@H]4O[C@H](CO)[C@@H](O)[C@H](O)[C@H]4O[C@@H]4O[C@H](CO)[C@@H](O)[C@H](O)[C@H]4O)C(C)(C)[C@@H]3CC[C@]12C,Potency,[1],inactive
same,Potency,[2],inactive
